“And” between values parts separate entries of the source, which are not always exact repeats. Equal values may be shown once. Records with an inconclusive call do not appear. Entries that show only a call come without a potency. A structure can be active in one record and inactive in another. The source made the active and inactive calls. Unless noted, the call rests on the fitted dose curve; in most records, active means well fitted inhibition curve with a large enough effect; inconclusive means small, poorly fitted or top-dose-only effect; inactive means no such curve, though single readings can be large or run the other way.

Data on 34 compounds can be found in PubChem BioAssay (NCATS).

The nature of one test: High-throughput drug toxicity screening in the BPDCN cell line Cal-1 (AID 1224825; call rule not given here). The conditions noted are these: Cal-1 BPDCN cell viability, qHTS; at 45.8 µM (top of the series) unless noted. The gist of the method: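 Exponentially growing Cal-1 cells, 500 per well in phenol red-free RPMI with 10% FBS, were exposed to compounds for 48 h at 37 °C, 5% CO2. Viability was read by CellTiter-Glo luminescence and normalised to DMSO (100%) and 9.2 uM bortezomib (0%).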
(In qHTS, concentration-response curves come from the screen itself.)
In the case of `CCCNCC(O)COc1ccccc1C(=O)CCc1ccccc1` (stereo not drawn), the viability (% of control) amounted to 1.7%. On to `Cc1cnc(C(=O)NCCc2ccc(S(=O)(=O)NC(=O)NC3CCCCC3)cc2)cn1`, for which the viability (% of control) is 58.3%. As for `O=C(C1CCCCC1)N1CC(=O)N2CCc3ccccc3C2C1` (stereo not drawn), the viability (% of control) was 105%. The same measure, in the same setting: in the case of `NC12CC3CC(CC(C3)C1)C2` it was 9.3%; in that of `Nc1nc2c(ncn2COC(CO)CO)c(=O)[nH]1`, 3.13%; in that of `C[C@H]1c2cccc(O)c2C(O)=C2C(=O)[C@]3(O)C(O)=C(C(N)=O)C(=O)[C@@H](N(C)C)[C@@H]3[C@@H](O)[C@@H]21`, 19.9%.

In the case of `CC1COc2c(N3CCN(C)CC3)c(F)cc3c(=O)c(C(=O)O)cn1c23` (stereo not drawn), the viability (% of control) is 42.1%. The same measure, in the same setting: in the case of `NCCc1cnc[nH]1` it was 99.6%.

For the compound `CN1CCN(C2=Nc3cc(Cl)ccc3Nc3ccccc32)CC1`, the viability (% of control) was found to be 83.1%. On the same count and under the same terms, in the case of `CC(C)(C)C(=O)Oc1ccc(S(=O)(=O)Nc2ccccc2C(=O)NCC(=O)O)cc1` it was 96%; in that of `NC(CO)C(=O)NNCc1ccc(O)c(O)c1O` (stereo not drawn), 79.5%; in that of `CN(Cc1cnc2nc(N)nc(N)c2n1)c1ccc(C(=O)N[C@@H](CCC(=O)O)C(=O)O)cc1`, 9.1%.

As for `OCCN1CCN(CCCN2c3ccccc3Sc3ccc(C(F)(F)F)cc32)CC1`, the viability (% of control) stood at 6.77%. Consider `Fc1ccc([C@@H]2CCNC[C@H]2COc2ccc3c(c2)OCO3)cc1`, for which the viability (% of control) worked out at 79%. The same measure, in the same setting: the result for `CN1C(C(=O)Nc2ccccn2)=C(O)c2ccccc2S1(=O)=O` reads 8.08%; that for `CCOC(=O)C(C)(C)Oc1ccc(Cl)cc1`, 22.1%. As for `Cc1cc(C(C)(C)C)c(O)c(C)c1CC1=NCCN1`, the viability (% of control) was 110%. Same read-out and setting: the result for `O=c1[nH]cc(F)c(=O)[nH]1` reads 29.1%; that for `CCOC(=O)Nc1ccc(NCc2ccc(F)cc2)nc1N`, 96.5%; that for `O=C(c1ccc(OCCN2CCCCC2)cc1)c1c(-c2ccc(O)cc2)sc2cc(O)ccc12`, 40.4%. On the same count and under the same terms, the result for `NC(=O)NO` reads 2.6%; that for `CN1C2CCC1CC(OC(=O)C(CO)c1ccccc1)C2` (stereo not drawn), 113%; that for `COc1ccccc1OCCNCC(O)COc1cccc2[nH]c3ccccc3c12` (stereo not drawn), 89.8%. For `CC(C)Cc1ccc(C(C)C(=O)O)cc1` (stereo not drawn), the viability (% of control) amounted to 113% [at 23.2 µM]. In the case of `Cc1ccccc1N1C(=O)c2cc(S(N)(=O)=O)c(Cl)cc2NC1C` (stereo not drawn), the viability (% of control) was 108%. With `CN(C)c1nc(N(C)C)nc(N(C)C)n1`, the viability (% of control) worked out at 106%. On to `CS(=O)(=O)Nc1ccc([N+](=O)[O-])cc1Oc1ccccc1`, for which the viability (% of control) came out at 17%. Still for that read-out and setting: the result for `OCCN(CCO)c1nc(N2CCCCC2)c2nc(N(CCO)CCO)nc(N3CCCCC3)c2n1` reads 95.3%. The same measure, in the same setting: the result for `COc1cc2nc(N3CCN(C(=O)c4ccco4)CC3)nc(N)c2cc1OC` reads 5.38%.

Another test is described as follows: qHTS assay for measurement of the activity of small molecule inhibitors on Zika virus induced Caspase-3 activity in human iPSC derived neural progenitor cells (hNPCs) (AID 1224857). Further: nearly all actives have a fitted effect of over 65% in size. Further: potency means the concentration at half of the fitted maximal effect. The conditions noted are these: hNPCs ZIKV-induced caspase-3/7, Caspase-Glo luminescence, 6 h; series mostly up to 45.7 µM. The gist of the method: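 After overnight (16–20 h) culture at 350 cells/well, hNPCs get compound, then ZIKV 2 FFU/cell one hour later. Six hours on, Caspase-Glo 3/7 is added and luminescence measured.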
Regarding `CCCNCC(O)COc1ccccc1C(=O)CCc1ccccc1` (stereo not drawn), the Potency entry was “inactive”. As to `Cc1cnc(C(=O)NCCc2ccc(S(=O)(=O)NC(=O)NC3CCCCC3)cc2)cn1`, the Potency entry was “inactive”.

For `O=C(C1CCCCC1)N1CC(=O)N2CCc3ccccc3C2C1` (stereo not drawn), the Potency result is “inactive”. On the same count and under the same terms, in the case of `NC12CC3CC(CC(C3)C1)C2` it was “inactive”; in that of `Nc1nc2c(ncn2COC(CO)CO)c(=O)[nH]1`, “inactive”. Same read-out and setting: in the case of `C[C@H]1c2cccc(O)c2C(O)=C2C(=O)[C@]3(O)C(O)=C(C(N)=O)C(=O)[C@@H](N(C)C)[C@@H]3[C@@H](O)[C@@H]21` it was “inactive”; in that of `CC1COc2c(N3CCN(C)CC3)c(F)cc3c(=O)c(C(=O)O)cn1c23` (stereo not drawn), “inactive”. For `NCCc1cnc[nH]1`, the Potency entry was “inactive”. Regarding `CN1CCN(C2=Nc3cc(Cl)ccc3Nc3ccccc32)CC1`, the Potency entry is “inactive”. The same measure, in the same setting: in the case of `CC(C)(C)C(=O)Oc1ccc(S(=O)(=O)Nc2ccccc2C(=O)NCC(=O)O)cc1` it was “inactive”. Same read-out and setting: the result for `NC(CO)C(=O)NNCc1ccc(O)c(O)c1O` (stereo not drawn) reads “inactive and 7.43 µM (active)”; that for `CN(Cc1cnc2nc(N)nc(N)c2n1)c1ccc(C(=O)N[C@@H](CCC(=O)O)C(=O)O)cc1`, “inactive”. In the case of `CC1(CN2CCC(n3c(=O)[nH]c4ccccc43)CC2)OCc2ccccc2-n2cccc21` (stereo not drawn), the Potency entry is “inactive”. On the same count and under the same terms, the result for `OCCN1CCN(CCCN2c3ccccc3Sc3ccc(C(F)(F)F)cc32)CC1` reads “inactive”; that for `Fc1ccc([C@@H]2CCNC[C@H]2COc2ccc3c(c2)OCO3)cc1`, “inactive”; that for `CN1C(C(=O)Nc2ccccn2)=C(O)c2ccccc2S1(=O)=O`, “inactive”. With `CCOC(=O)C(C)(C)Oc1ccc(Cl)cc1`, the Potency entry was “inactive”. Still for that read-out and setting: in the case of `Cc1cc(C(C)(C)C)c(O)c(C)c1CC1=NCCN1` it was “inactive”; in that of `O=c1[nH]cc(F)c(=O)[nH]1`, “inactive”; in that of `CC(=O)OCC(CCn1cnc2cnc(N)nc21)COC(C)=O`, “inactive”.

As for `CCOC(=O)Nc1ccc(NCc2ccc(F)cc2)nc1N`, the Potency entry was “inactive”.

For the compound `Cc1cn([C@H]2C[C@H](N=[N+]=[N-])[C@@H](CO)O2)c(=O)[nH]c1=O`, the Potency result is “inactive”. As to `O=C(c1ccc(OCCN2CCCCC2)cc1)c1c(-c2ccc(O)cc2)sc2cc(O)ccc12`, the Potency entry is “inactive”. For the compound `NC(=O)NO`, the Potency entry is “inactive”. Turning to `CN1C2CCC1CC(OC(=O)C(CO)c1ccccc1)C2` (stereo not drawn), the Potency result is “inactive”. In the case of `CCCCc1oc2ccccc2c1C(=O)c1cc(I)c(OCCN(CC)CC)c(I)c1`, the Potency result is “inactive”. Regarding `COc1cc2nc(N(C)CCCNC(=O)C3CCCO3)nc(N)c2cc1OC` (stereo not drawn), the Potency result is “inactive”.

In the case of `COc1ccccc1OCCNCC(O)COc1cccc2[nH]c3ccccc3c12` (stereo not drawn), the Potency entry is “inactive”.

As for `CC(C)Cc1ccc(C(C)C(=O)O)cc1` (stereo not drawn), the Potency result was “inactive”.

For the compound `Cc1ccccc1N1C(=O)c2cc(S(N)(=O)=O)c(Cl)cc2NC1C` (stereo not drawn), the Potency result is “inactive”. Same read-out and setting: in the case of `CN(C)c1nc(N(C)C)nc(N(C)C)n1` it was “inactive”. Take `CS(=O)(=O)Nc1ccc([N+](=O)[O-])cc1Oc1ccccc1`: the Potency entry is “inactive”. `OCCN(CCO)c1nc(N2CCCCC2)c2nc(N(CCO)CCO)nc(N3CCCCC3)c2n1`: the Potency result was “inactive”. Same read-out and setting: in the case of `COc1cc2nc(N3CCN(C(=O)c4ccco4)CC3)nc(N)c2cc1OC` it was “inactive”.
